# Reference: PubChem BioAssay (EPA / NIEHS)
# Calls of active or inactive are those of the source. How the source made its calls: active means hit-call score of the fitted dose curve at least 0.9, where 1 is the maximum; inactive means score below 0.9.
# How the values were obtained:
# Settings in all cases: mRNA level, 48 h; actives raise or lower the signal
# [1] = read-out: Intercellular Adhesion Molecule 1 (ICAM1), ICAM1 (gene 3383); assay: LTEA_HepaRG_ICAM1: Life Technologies and Expression Analysis (LTEA) Assay for Intercellular Adhesion Molecule 1 (ICAM1) using HepaRG (AID 2283507)
# Method in brief: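 ICAM1 transcript levels measured by qRT-PCR, normalized to three housekeeping genes (ACTB, GAPDH, POLR2A), after 48 h chemical exposure of HepaRG cells. Duplicate eight-point half-log series from 100 uM in 0.5% DMSO; gain or loss fitted against vehicle.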
# [2] = read-out: Insulin-like growth factor-binding protein 1 (IGFBP1), IGFBP1 (gene 3484); assay: LTEA_HepaRG_IGFBP1: Life Technologies and Expression Analysis (LTEA) Assay for Insulin-like growth factor-binding protein 1 (IGFBP1) using HepaRG (AID 2283508)
# Method in brief: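 Read-out is qRT-PCR transcript level normalized to three housekeeping genes, fitted in both directions against 0.5% DMSO. Differentiated HepaRG cells received eight half-log concentrations (top 100 uM) in duplicate for 48 h in serum-free induction medium.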
# [3] = read-out: Interleukin 6 (IL6), IL6 (gene 3569); assay: LTEA_HepaRG_IL6: Life Technologies and Expression Analysis (LTEA) Assay for Interleukin 6 (IL6) using HepaRG (AID 2283509)
# Method in brief: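 qRT-PCR read-out of IL6 transcript, normalized to three housekeeping genes, after 48 h chemical exposure of HepaRG cells; 8-point half-log series, top 100 uM, 0.5% DMSO vehicle. Bidirectional curve fitting against DMSO baseline.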
# [4] = read-out: Potassium channel subfamily K member 1 (KCNK1), KCNK1 (gene 3775); assay: LTEA_HepaRG_KCNK1: Life Technologies and Expression Analysis (LTEA) Assay for Potassium channel subfamily K member 1 (KCNK1) using HepaRG (AID 2283511)
# Method in brief: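 HepaRG, 48 h exposure, 8-pt half-log series top 100 uM, 0.5% DMSO vehicle, duplicates. Readout: KCNK1 transcript by qRT-PCR (Fluidigm array), housekeeping-normalized; bidirectional curve fit relative to DMSO baseline.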
# [5] = read-out: Keratin 19 (KRT19), KRT19 (gene 3880); assay: LTEA_HepaRG_KRT19: Life Technologies and Expression Analysis (LTEA) Assay for Keratin 19 (KRT19) using HepaRG (AID 2283512)
# Method in brief: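 KRT19 transcript measured by TaqMan qRT-PCR, referenced to three housekeeping genes, after HepaRG cells received test chemicals for 48 h. Eight half-log concentrations, top 100 uM, 0.5% DMSO vehicle; increases and decreases both fitted.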
# [6] = read-out: JUN Transcription Factor, JUN (gene 3725); assay: LTEA_HepaRG_JUN: Life Technologies and Expression Analysis (LTEA) Assay for JUN Transcription Factor using HepaRG (AID 2283513)
# Method in brief: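 HepaRG, 48 h exposure, 8-pt half-log series top 100 uM, 0.5% DMSO, duplicate. JUN mRNA by qRT-PCR (Fluidigm), housekeeping-normalized (ACTB/GAPDH/POLR2A); bidirectional curve fit vs DMSO baseline.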
# [7] = read-out: Lipase C (LIPC), LIPC (gene 3990); assay: LTEA_HepaRG_LIPC: Life Technologies and Expression Analysis (LTEA) Assay for Lipase C (LIPC) using HepaRG (AID 2283514)
# Method in brief: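 HepaRG, 48 h exposure, 8-pt half-log series from 100 uM in 0.5% DMSO, duplicates. Readout: LIPC mRNA by Fluidigm qRT-PCR, housekeeping-normalized (ACTB/GAPDH/POLR2A). Gain or loss fitted bidirectionally against DMSO baseline.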
# [8] = read-out: Lipoprotein lipase (LPL), LPL (gene 4023); assay: LTEA_HepaRG_LPL: Life Technologies and Expression Analysis (LTEA) Assay for Lipoprotein lipase (LPL) using HepaRG (AID 2283515)
# Method in brief: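 HepaRG, 48 h exposure, 8-pt half-log dilutions from 100 uM, 0.5% DMSO vehicle, duplicates; qRT-PCR (Fluidigm array) of LPL mRNA vs housekeeping genes; bidirectional curve fit relative to DMSO baseline.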
# [9] = read-out: MicroRNA 122 (MIR122), gene 406906; assay: LTEA_HepaRG_MIR122: Life Technologies and Expression Analysis (LTEA) Assay for MicroRNA 122 (MIR122) using HepaRG (AID 2283516); further: the transcript read is the microRNA miR-122
# Method in brief: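 qRT-PCR read-out (TaqMan, Fluidigm array), normalized to three housekeeping genes; HepaRG cells dosed 48 h at 8 concentrations up to 100 uM in 0.5% DMSO, duplicate; gain or loss fitted against DMSO baseline.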
# [10] = read-out: matrix metalloproteinase-10 (MMP10), MMP10 (gene 4319); assay: LTEA_HepaRG_MMP10: Life Technologies and Expression Analysis (LTEA) Assay for matrix metalloproteinase-10 (MMP10) using HepaRG (AID 2283517)
# Method in brief: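 Transcript levels come from Fluidigm qRT-PCR normalized to three housekeeping genes, with curves fitted bidirectionally against 0.5% DMSO. Human HepaRG cells were dosed for 48 hours at concentrations up to 100 uM.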
# [11] = read-out: matrix metalloproteinase-3 (MMP3), MMP3 (gene 4314); assay: LTEA_HepaRG_MMP3: Life Technologies and Expression Analysis (LTEA) Assay for matrix metalloproteinase-3 (MMP3) using HepaRG (AID 2283519)
# Method in brief: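 qRT-PCR read-out of MMP3 mRNA (normalised to three housekeeping genes) in HepaRG liver cells after 48 h chemical exposure; 8-point half-log series, top 100 uM, 0.5% DMSO vehicle. Bidirectional curve fitting against DMSO baseline.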
# [12] = read-out: Nuclear factor NF-kappa-B p105 subunit (Homo sapiens) (UniProt P19838); assay: LTEA_HepaRG_NFKB1: Life Technologies and Expression Analysis (LTEA) Assay for Nuclear Factor Kappa B Subunit 1 (NFKB1) using HepaRG (AID 2283521)
# Method in brief: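 Differentiated human HepaRG cells were exposed for 48 h in serum-free induction medium to eight concentrations (top 100 uM, half-log steps, 0.5% DMSO), in duplicate. NFKB1 mRNA was measured by TaqMan qRT-PCR, normalized to ACTB/GAPDH/POLR2A, and fitted bidirectionally against DMSO.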
# [13] = read-out: Protein phosphatase 2A (PPP2R4), PTPA (gene 5524); assay: LTEA_HepaRG_PPP2R4: Life Technologies and Expression Analysis (LTEA) Assay for Protein phosphatase 2A (PPP2R4) using HepaRG (AID 2283522)
# Method in brief: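 HepaRG, 48 h exposure, 8-pt half-log series from 100 uM, 0.5% DMSO vehicle, duplicates. Readout: PPP2R4 mRNA, Fluidigm qRT-PCR, housekeeping-normalized. Bidirectional curve fit vs DMSO baseline.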
# [14] = read-out: Phosphatase and tensin (PTEN), PTEN (gene 5728); assay: LTEA_HepaRG_PTEN: Life Technologies and Expression Analysis (LTEA) Assay for Phosphatase and tensin (PTEN) using HepaRG (AID 2283523)
# Method in brief: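 HepaRG, 48 h exposure, 8-pt half-log series from 100 uM top, 0.5% DMSO vehicle, duplicates. Readout: Fluidigm qRT-PCR of PTEN transcript; housekeeping normalization (ACTB, GAPDH, POLR2A). Gain or loss fitted relative to DMSO baseline.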
# [15] = read-out: solute carrier (SLC22A1), SLC22A1 (gene 6580); assay: LTEA_HepaRG_SLC22A1: Life Technologies and Expression Analysis (LTEA) Assay for solute carrier (SLC22A1) using HepaRG (AID 2283524)
# Method in brief: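 qRT-PCR readout (TaqMan, Fluidigm arrays) of SLC22A1 transcript, normalized to three housekeeping genes; bidirectional curve fit relative to 0.5% DMSO vehicle. Differentiated human HepaRG cells, 48 h chemical exposure, top concentration 100 uM, half-log steps, eight points.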
# [16] = read-out: Pyruvate Dehydrogenase Kinase 4 (PDK4), PDK4 (gene 5166); assay: LTEA_HepaRG_PDK4: Life Technologies and Expression Analysis (LTEA) Assay for Pyruvate Dehydrogenase Kinase 4 (PDK4) using HepaRG (AID 2283525)
# Method in brief: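 HepaRG (human liver line), 48 h chemical exposure, 8-pt half-log CRC top 100 uM, 0.5% DMSO vehicle, duplicates. Readout: TaqMan qRT-PCR of PDK4 mRNA, housekeeping-normalized; gain/loss fit relative to DMSO baseline.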
# [17] = read-out: NAD(P)H dehydrogenase [quinone] 1 (NQO1), NQO1 (gene 1728); assay: LTEA_HepaRG_NQO1: Life Technologies and Expression Analysis (LTEA) Assay for NAD(P)H dehydrogenase [quinone] 1 (NQO1) using HepaRG (AID 2283526)
# Method in brief: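 qRT-PCR read-out (Fluidigm TaqMan), normalized to three housekeeping genes, after 48 h chemical exposure of HepaRG cells. Concentrations: eight points, top 100 uM, half-log steps, 0.5% DMSO vehicle. Gain or loss of signal fitted relative to DMSO.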
# MYC, MYC (gene 4609) = assay: LTEA_HepaRG_MYC: Life Technologies and Expression Analysis (LTEA) Assay for MYC using HepaRG (AID 2283518)
# Method in brief: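 MYC transcript changes, up or down relative to 0.5% DMSO, from TaqMan qRT-PCR normalized to three housekeeping genes. Human HepaRG cultures received chemicals for 48 h at eight half-log concentrations up to 100 uM, in duplicate.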
# [18] = read-out: Interleukin 6 Receptor (IL6R), IL6R (gene 3570); assay: LTEA_HepaRG_IL6R: Life Technologies and Expression Analysis (LTEA) Assay for Interleukin 6 Receptor (IL6R) using HepaRG (AID 2283510)
# Method in brief: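 HepaRG, 48 h exposure, 8-pt half-log series, top 100 uM, 0.5% DMSO vehicle, duplicates. Read-out: TaqMan qRT-PCR of IL6R transcript, housekeeping-gene normalized. Gain or loss fitted relative to DMSO baseline.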
# [19] = read-out: Paternally Expressed 10 (PEG10), PEG10 (gene 23089); assay: LTEA_HepaRG_PEG10: Life Technologies and Expression Analysis (LTEA) Assay for Paternally Expressed 10 (PEG10) using HepaRG (AID 2283520);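 on AC50: PEG10 transcript by qRT-PCR normalised to ACTB GAPDH and POLR2A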
# Method in brief: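 qRT-PCR read-out: PEG10 mRNA normalised to three housekeeping genes, fitted bidirectionally against 0.5% DMSO vehicle. HepaRG cells received test chemicals for 48 h in serum-free induction medium, 8 points, top 100 uM, half-log steps.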
# Chain of Nuclear factor NF-kappa-B p105 subunit (Homo sapiens) (P19838 whole entry, looked up): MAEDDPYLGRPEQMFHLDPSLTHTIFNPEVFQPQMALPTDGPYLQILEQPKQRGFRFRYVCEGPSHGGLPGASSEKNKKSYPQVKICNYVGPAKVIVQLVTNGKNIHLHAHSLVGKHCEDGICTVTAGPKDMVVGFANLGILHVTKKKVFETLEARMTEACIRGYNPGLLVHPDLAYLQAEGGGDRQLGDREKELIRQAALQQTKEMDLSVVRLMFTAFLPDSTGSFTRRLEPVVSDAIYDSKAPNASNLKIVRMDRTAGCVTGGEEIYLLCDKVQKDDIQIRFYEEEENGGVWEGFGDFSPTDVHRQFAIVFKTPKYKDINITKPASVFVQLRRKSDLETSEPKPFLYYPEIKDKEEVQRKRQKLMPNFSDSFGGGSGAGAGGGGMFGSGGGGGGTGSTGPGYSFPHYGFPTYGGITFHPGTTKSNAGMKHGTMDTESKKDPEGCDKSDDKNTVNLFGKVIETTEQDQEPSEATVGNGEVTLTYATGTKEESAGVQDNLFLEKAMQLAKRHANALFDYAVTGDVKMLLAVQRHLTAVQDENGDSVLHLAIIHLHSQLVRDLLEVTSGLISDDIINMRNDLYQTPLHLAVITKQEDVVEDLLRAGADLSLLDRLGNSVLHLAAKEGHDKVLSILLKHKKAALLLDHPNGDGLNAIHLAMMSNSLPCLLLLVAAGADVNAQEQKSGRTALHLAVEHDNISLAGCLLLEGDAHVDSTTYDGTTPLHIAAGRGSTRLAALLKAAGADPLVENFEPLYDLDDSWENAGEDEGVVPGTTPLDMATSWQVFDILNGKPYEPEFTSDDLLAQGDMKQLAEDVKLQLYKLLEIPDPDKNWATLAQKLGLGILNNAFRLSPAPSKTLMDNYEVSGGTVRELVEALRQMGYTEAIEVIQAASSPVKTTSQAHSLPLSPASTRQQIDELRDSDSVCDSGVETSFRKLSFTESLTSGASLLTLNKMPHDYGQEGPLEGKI
structure (smiles),measurement,setting,value
O=C(O)c1ccccc1C(c1ccc(O)cc1)c1ccc(O)cc1,outcome,[1],inactive
same,outcome,[2],inactive
same,outcome,[3],inactive
same,outcome,[4],inactive
same,outcome,[5],inactive
same,outcome,[6],inactive
same,outcome,[7],inactive
same,outcome,[8],inactive
same,outcome,[9],inactive
same,outcome,[10],inactive
same,outcome,[11],inactive
same,outcome,[12],inactive
same,outcome,[13],inactive
same,outcome,[14],inactive
same,outcome,[15],inactive
same,outcome,[16],inactive
same,outcome,[17],inactive
CCCOC(=O)c1ccc(O)cc1,outcome,[1],inactive
same,outcome,[2],inactive
same,outcome,[3],inactive
same,outcome,[4],inactive
same,outcome,[5],inactive
same,outcome,[6],inactive
same,outcome,[7],inactive
same,outcome,[8],inactive
same,outcome,[9],inactive
same,outcome,[10],inactive
same,outcome,"MYC, MYC (gene 4609)",inactive
same,outcome,[11],inactive
same,outcome,[13],inactive
same,outcome,[14],inactive
same,outcome,[15],inactive
same,outcome,[16],inactive
same,outcome,[17],inactive
NC(=O)N(O)[C@@H]1C=C[C@H](Oc2cccc(Oc3ccc(F)cc3)c2)C1,AC50,[1],37.3 µM (active)
same,AC50,[2],71.8 µM (active)
same,AC50,[3],38.6 µM (active)
same,outcome,[18],inactive
same,AC50,[4],35.5 µM (active)
same,outcome,[5],inactive
same,AC50,[7],36.4 µM (active)
same,AC50,[9],68 µM (active)
same,AC50,[10],64.8 µM (active)
same,AC50,"MYC, MYC (gene 4609)",72.7 µM (active)
same,AC50,[11],85.9 µM (active)
same,AC50,[19],5.31 µM (active)
same,AC50,[12],74.4 µM (active)
same,outcome,[13],inactive
same,outcome,[14],inactive
same,AC50,[15],63.6 µM (active)
same,AC50,[16],50 µM (active)
same,outcome,[17],inactive
C[C@@H]1C[C@H]2[C@@H]3CCC4=CC(=O)C=C[C@]4(C)[C@@]3(F)[C@@H](O)C[C@]2(C)[C@@]1(O)C(=O)COP(=O)(O)O,outcome,[1],inactive
same,outcome,[2],inactive
same,outcome,[3],inactive
same,outcome,[18],inactive
same,outcome,[4],inactive
same,outcome,[5],inactive
same,outcome,[6],inactive
same,outcome,[7],inactive
same,outcome,[8],inactive
same,outcome,[9],inactive
same,outcome,[10],inactive
same,outcome,[11],inactive
same,outcome,[19],inactive
same,outcome,[12],inactive
same,outcome,[13],inactive
same,outcome,[14],inactive
same,outcome,[15],inactive
same,outcome,[16],inactive
same,outcome,[17],inactive
COCC(C)OCC(C)O (configuration not stated),outcome,[1],inactive
same,outcome,[2],inactive
same,outcome,[3],inactive
same,outcome,[18],inactive
same,outcome,[4],inactive
same,outcome,[5],inactive
same,outcome,[7],inactive
same,outcome,[8],inactive
same,outcome,[9],inactive
same,outcome,[10],inactive
same,outcome,[11],inactive
same,outcome,[12],inactive
same,outcome,[13],inactive
same,outcome,[14],inactive
same,outcome,[15],inactive
same,outcome,[16],inactive
same,outcome,[17],inactive
CCCCCCCCCCCCCCCS(=O)(=O)Oc1ccccc1,outcome,[1],inactive
same,outcome,[2],inactive
same,outcome,[3],inactive
same,outcome,[18],inactive
same,outcome,[4],inactive
same,outcome,[5],inactive
same,outcome,[7],inactive
same,outcome,[9],inactive
same,outcome,[10],inactive
same,outcome,"MYC, MYC (gene 4609)",inactive
same,outcome,[11],inactive
same,outcome,[12],inactive
same,outcome,[13],inactive
same,outcome,[14],inactive
same,outcome,[15],inactive
same,outcome,[16],inactive
same,outcome,[17],inactive
C#C[C@]1(O)CC[C@H]2[C@@H]3CCC4=CC(=O)CC[C@@H]4[C@H]3CC[C@@]21C,outcome,[1],inactive
same,outcome,[2],inactive
same,outcome,[3],inactive
same,outcome,[18],inactive
same,outcome,[4],inactive
same,outcome,[5],inactive
same,outcome,[7],inactive
same,outcome,[9],inactive
same,outcome,[10],inactive
same,AC50,[11],7.81 µM (active)
same,AC50,[19],0.321 µM (active)
same,outcome,[12],inactive
same,outcome,[13],inactive
same,outcome,[14],inactive
same,AC50,[15],32.1 µM (active)
same,outcome,[16],inactive
same,outcome,[17],inactive
